# Experimental data published in PubChem BioAssay AID493191 (Broad Institute, 2011).
# The campaign covered roughly 1,300 compounds. About 330 (25%) were called active. How the calls were made is not given here. The list is a sample of the results. Entries with a potency or affinity are not part of this list.
# Experiment: MALME3 melanoma cell viability loss, dose response, orthogonal assay for MITF inhibitor project, CellTiter-Glo, cherry-picked (AID 493191)
# Conditions: CellTiter-Glo luminescence, 24 h; series mostly up to 35 µM
row,SMILES,outcome
1,CC1Cc2ccccc2N1C(=O)c1ccc(Br)o1 (stereo not given),inactive
2,CCOC(=O)/C=c1/s/c(=C/c2ccc3cc(OC)ccc3c2)c(=O)n1CC(=O)NCC1CCCO1 (stereo not given),inactive
3,O=C(Nc1ccc(-c2cn3c(n2)SCC3)cc1)c1ccco1,inactive
4,C/C(=N\NC(=O)C1COc2ccccc2O1)c1ccccn1 (stereo not given),inactive
5,O=[N+]([O-])c1ccc(N/N=C/C=C/c2ccco2)cc1,inactive
6,O=C(NC1=NCCS1)C1COc2ccccc2O1 (stereo not given),inactive
7,C/C(=N\NC(=O)COc1ccccc1-c1ccccc1)c1ccccn1,inactive
8,C=CCOc1ccc(/C=C2\SC(=S)N(CCC(=O)O)C2=O)cc1,inactive
9,Cc1c(C#N)c(NC(=O)CCl)n(Cc2cccs2)c1C,inactive
10,O=C(NCc1cccs1)c1nc2c(nnn2Cc2ccccc2Cl)c(=O)[nH]1,inactive
11,CC(=O)Oc1c(C(=O)c2nnc(C)o2)c(=O)n(Cc2ccccc2)c2ccccc12,inactive
12,COc1ccc(/C=N/NC(=O)Cc2cccs2)cc1,inactive
13,Cc1occc1C(=O)N/N=C/c1ccc(OCc2ccccc2)cc1,inactive
14,Cc1ccc(OCC(=O)N/N=C/c2ccc([N+](=O)[O-])o2)cc1,inactive
15,Cc1ccc(SCCC(=O)N2CCC(C)CC2)cc1,inactive
16,Cc1cc(/C=C(\C#N)C(=O)O)c(C)n1CC(C)C,inactive
17,Cc1ccc(SCCSc2ncccn2)cc1,inactive
18,Nc1c(-c2ccccc2)cnc2c(-c3ccccc3)cnn12,inactive
19,COc1ccccc1OCCN1CSC(=S)N(C)C1,inactive
20,O=C(Nc1ccc(F)cc1F)c1cc2ccccc2oc1=O,inactive
21,COc1ccc(C(=O)CN2Cc3ccccc3C2=N)cc1,inactive
22,O=C(Nc1ccccc1)O/N=C/c1ccc(F)cc1,inactive
23,CC1(C)Cc2c(sc(NC(=O)c3ccc4ncsc4c3)c2C(N)=O)C(C)(C)N1,inactive
24,CCCN(CCC)C1=CC(=[N+]2CCCC2)CC(C)(C)C1,inactive

row,SMILES,outcome
1,O=C(N/N=C/c1ccc(F)cc1)c1c(O)c2ccccc2[nH]c1=O,inactive
2,CC(C)C(=O)Nc1cccc(NC(=O)c2cc3ccccc3o2)c1,inactive
3,Cc1ccc(NC(=O)c2cc3ccccc3oc2=O)cc1S(=O)(=O)N(C)C,inactive
4,Cc1ccc(-c2nc(C#N)c(NCc3ccco3)o2)cc1,inactive
5,Cc1ccc2c(COC(=O)c3n[nH]c4ccccc34)cc(=O)oc2c1,inactive
6,N#C/C(C(=O)c1ccccc1)=C1/CCCCCN1,inactive
7,COc1ccc2c(c1OC)C(=O)N(c1ccc(C)cc1)C2,inactive
8,CCOc1cc(/C=C(/C#N)c2ccc(Cl)cc2)cc(Cl)c1OCC(=O)O,inactive
9,O=C(Nc1ccc2nc3n(c(=O)c2c1)CCCCC3)c1cc([N+](=O)[O-])ccc1F,inactive
10,CC(C)(C)C(=O)Nc1cc2nn(-c3ccccc3)nc2cc1Cl,inactive
11,Oc1ccc(-c2nnc(SCC3CCCCC3)o2)cc1,inactive
12,CC(=O)c1cccc(Nc2nc(-c3cccnc3)cs2)c1,inactive
13,CCOc1cc(/C=C\[N+](=O)[O-])ccc1OCC(=O)N1CCOCC1,inactive
14,C/C(=N/Nc1nc(C)c(C)s1)c1cccc([N+](=O)[O-])c1,inactive
15,CCOc1ccccc1NC(=O)C1C2CCC(O2)C1C(=O)O (stereo not given),inactive
16,Cc1cc(/C(N)=N/OC(=O)Nc2ccc(Cl)cc2)no1,inactive
17,Cc1ccccc1OCC(=O)Nc1cccc(C(=O)O)c1,inactive
18,COc1ccc(NC(=O)c2cc3ccccc3oc2=O)c(OC)c1,inactive
19,COc1ccccc1/C=C/C=N/NC(=O)c1cccs1,inactive
20,COc1cccc(/C=N/NC(=O)c2cccs2)c1,inactive
21,COc1ccc(-c2noc(-c3cccs3)n2)cc1OC,inactive
22,N#CCSc1nc2ccccc2c2nc3ccccc3n12,inactive
23,CC1(C)CC(=O)c2cnc(N3CCc4ccccc43)nc2C1,inactive
24,Cc1cc(C(=O)CSc2nnc3ccccn23)c(C)n1-c1ccccc1,inactive

row,SMILES,outcome
1,COc1ccccc1N(C(=O)CCl)c1cn(C(C)=O)c2ccccc12,inactive
2,Cn1cc(C(=O)CCl)c2ccccc21,inactive
3,Cc1ccc2c(C(=O)CCl)c(C)[nH]c2c1,inactive
4,O=C(Nc1ccc(OC(F)(F)F)cc1)c1[nH]ncc1[N+](=O)[O-],inactive
5,COC(=O)c1c(C)[nH]c(/C=N/Nc2ccccc2)c1C,inactive
6,COCc1nc(-c2ccc(-c3ccccc3)nc2OC)no1,inactive
7,C/C(=N\Nc1nccnc1Cl)c1ccc(O)c(C)c1,inactive
8,Nc1ccc2c(c1)OC1(CCCC1)O2,inactive
9,COc1cc(OC)cc(-c2oc(=O)c3cc(OC)c(OC)cc3c2C(F)(F)F)c1,inactive
10,CN1CCN(c2ccc(NC(=S)NC(=O)c3cccc4ccccc34)cc2)CC1,inactive
11,CC1CCN(c2ccc(NC(=O)c3cccnc3)cc2)CC1,inactive
12,CC(C)(C)c1ccc(C(=O)Nc2ccc(CC(=O)O)cc2)o1,inactive
13,COc1c(C)cccc1C(=O)Nc1ccc(N2CCN(S(C)(=O)=O)CC2)cc1,inactive
14,CCCCOC(=O)Nc1ccc2c(C)cc(=O)oc2c1,inactive
15,CC(C)N=C(NS(=O)(=O)c1ccccc1)C(Cl)(Cl)Cl,inactive
16,CC(=O)Oc1ccc(C)cc1-n1nc2ccccc2n1,inactive
17,NC(=O)c1ccccc1NC(=O)/C=C/c1cccc(Cl)c1,inactive
18,Nc1ccc(-c2ncc(-c3ccccc3)o2)cc1,inactive
19,N#C/C(=C\c1c[nH]c2ccccc12)C(=O)NC1CC1,inactive
20,Cc1ccc(NC(=O)c2cc3cccc([N+](=O)[O-])c3[nH]2)cc1,inactive
21,ClC1(Cl)CC1CSc1nnc(-c2ccncc2)o1 (stereo not given),inactive
22,COc1cc(SC)ccc1C(=O)Nc1ccc(Br)cn1,inactive
23,COc1ccc(-n2ncc3c(N4CCCCC4)ncnc32)cc1,inactive
24,Cc1ccc(C(=O)c2coc3ccc(O)c(Cl)c23)cc1,inactive

row,SMILES,outcome
1,COc1cccc(-c2ccc3c(N)c(C(=O)NC4CC4)sc3n2)c1,inactive
2,O=S(=O)(CC(CN1CCCCC1)N1CCCCC1)c1ccc2ccccc2c1 (stereo not given),inactive
3,Cc1ccc(S(=O)(=O)CC(CN2CCCCC2)N2CCCCC2)cc1 (stereo not given),inactive
4,C=CCC(Nc1ccccc1)C12C=CC(O1)C(C(=O)OC)=C2C(=O)OC (stereo not given),inactive
5,Cc1ccc(C)c(-n2c3nc(=O)[nH]c(=O)c-3cc3cc([N+](=O)[O-])ccc32)c1,inactive
6,COc1ccc(C2C(C#N)=C(N)Oc3c2oc(CO)cc3=O)cc1 (stereo not given),inactive
7,Cc1ccc(NC(=O)Cc2noc3ccccc23)cc1,inactive
8,Cc1cnc(NC(=O)c2nn(C)cc2[N+](=O)[O-])s1,inactive
9,COc1ccccc1C(=O)Nc1nc(-c2ccc(S(=O)(=O)N3CCOCC3)cc2)cs1,inactive
10,O=C(O)c1cccc(N/N=C/c2cccs2)c1,inactive
11,Cc1cc(C(=O)Nc2ccc([N+](=O)[O-])cn2)cs1,inactive
12,O=C(N/N=C/c1cc([N+](=O)[O-])ccc1N1CCNCC1)c1ccc([N+](=O)[O-])cc1,inactive
13,O=C(O)c1cccc(N/N=C/c2ccc(OC(F)(F)F)cc2)c1,inactive
14,c1cnc(SCCOc2ccc3c(c2)CCC3)nc1,inactive
15,Cn1nnnc1Sc1ncnc2scc(-c3cccc(F)c3)c12,inactive
16,CC1CCCCC1NC(=O)/C(C#N)=C/c1ccccc1F (stereo not given),inactive
17,COc1cccc(NC(=O)c2cnn(-c3ccccc3)c2C)c1,inactive
18,CCOc1ccc(-c2noc(CCC(=O)O)n2)cc1,inactive
19,CCOc1ccc(NC(=O)c2ccc3snnc3c2)cc1,inactive
20,Cc1nc(NC(=O)/C=C/c2ccccc2)n[nH]1,inactive
21,O=C(Nc1ccc(Cl)cc1)OCc1ccccn1,inactive
22,O=C(Nc1ccc(N2CCOCC2)cc1)c1cnsn1,inactive
23,O=C(CCCCl)NC(=S)Nc1ccc(N2CCOCC2)cc1,inactive
24,COc1ccc(C(=O)Nc2ccc3ccccc3c2)cc1OC,inactive

row,SMILES,outcome
1,O=C(Nc1ccc2ncccc2c1)c1ccccc1Br,inactive
2,O=C(Nc1ccc2c(c1)OCCO2)c1coc2ccccc2c1=O,inactive
3,Brc1cccc(/C=N/Nc2nn[nH]n2)c1,inactive
4,CCN(CC)CC(=O)Nc1scc2c1c(=O)oc1ccccc12,inactive
5,Cc1ccc(Nc2nnc(-c3ccccc3N)o2)cc1C,inactive
6,C=CCOc1ccc(/C=C/C(C)=N\O)cc1,inactive
7,O=C(c1cc2ccccc2oc1=O)N(Cc1ccccc1)C1CCS(=O)(=O)C1 (stereo not given),inactive
8,COc1ccc(C(=O)NCC(=O)c2ccccc2)cc1,inactive
9,NCCN1C(=O)S/C(=C\c2ccc3c(c2)OCO3)C1=O,inactive
10,CC(C)S(=O)(=O)c1csc(C(=O)Nc2ccc(F)cc2)c1N,inactive
11,O=C(NCc1ccc2c(c1)OCO2)c1cc(=O)[nH]c2ccccc12,inactive
12,CN(C)c1ccc(NC(=S)c2ccccn2)cc1,inactive
13,N/C(=N\OC(=O)c1ccc(Cl)cc1Cl)c1ccncc1,inactive
14,Cc1ccc(-n2nnnc2Sc2nc([N+](=O)[O-])nn2C)c(C)c1,inactive
15,Cc1ccc(-n2cc(CNCCCn3cccn3)c(-c3cccc(C)c3)n2)cc1,inactive
16,C=C1C(=O)O[C@@]23[C@H]1CC[C@@H](C)[C@@H]2CC[C@@]1(C)O[C@@H]31,inactive
17,Cc1ccc(C2CC(C(F)(F)F)n3nc(C(=O)NCc4c(C)nn(C)c4C)c(Cl)c3N2)cc1 (stereo not given),inactive
18,Cn1c(/C=C/c2ccc(Cl)cc2)nc2ccccc2c1=O,inactive
19,COc1cccc(-c2csc3ncnc(Sc4nnnn4C)c23)c1,inactive
20,Cc1ccc(-c2noc(CN3CCCCC3)n2)cc1,inactive
21,O=C(Nc1ccc(N2CCOCC2)c(Cl)c1)c1cccc(F)c1,inactive
22,C=CCn1cccc(C(=O)Nc2ccc(C)c(Cl)c2)c1=O,inactive
23,Cc1ccc2nc(NC(=O)CSCC(=O)OCC(=O)c3ccccc3)sc2c1,inactive
24,O=C(O)c1ccc(N/N=C/c2ccc3nccnc3c2)cc1,inactive
